Hit rate of the full screen: of about 5,500 compounds, about 2,000 (36%) were called active. Roughly 18% stayed inconclusive and do not appear here. Cut-off read from the data, not from the text of the source: active = normalized growth mostly below about 0.91 (no sharp cut-off); inconclusive = no clear call, values can overlap the other calls; inactive = mostly above about 0.92. The list shows a part of the results.
Test: chemical genetic growth profiling, strain panel (AID 1159580);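 note: tested at 20 µM; growth read once vehicle control cultures reached saturation at 30 °C; 1 = growth at the plate median or of vehicle wells; lower values mean less growth of the strain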
Conditions: S. cerevisiae deletion strains, growth OD

Measured: normalized growth

COc1cc2nc(N(C)CCCNC(=O)C3CCCO3)nc(N)c2cc1OC (stereo not given)
inactive: locus YAL021C, strain ccr4, active compounds read low 1.02 | locus YAL026C, strain drs2, active compounds read low 1 | locus YAL030W, strain snc1, active compounds read low 0.979 | locus YBL061C, strain skt5, active compounds read low 0.986 | locus YBR009C, strain hhf1, active compounds read low 1.01 | locus YBR021W, strain FUR4, active compounds read low 0.994 | locus YBR023C, strain chs3, active compounds read low 0.997 | locus YBR171W, strain sec66, active compounds read low 0.988 | locus YBR229C, strain ROT2, active compounds read low 1 | locus YBR231C, strain swc5, active compounds read low 0.998 | locus YBR279W, strain paf1, active compounds read low 0.993 | locus YCL011C, strain gbp2, active compounds read low 0.993 | locus YCL016C, strain dcc1, active compounds read low 1 | locus YCL029C, strain bik1, active compounds read low 1.02 | locus YCL061C, strain MRC1, active compounds read low 0.996 | locus YCL069W, strain vba3, active compounds read low 0.993 | locus YCR088W, strain abp1, active compounds read low 0.986 | locus YDL005C, strain med2, active compounds read low 1 | locus YDL035C, strain GPR1, active compounds read low 1.03 | locus YDL040C, strain nat1, active compounds read low 0.993 | locus YDL074C, strain BRE1, active compounds read low 1.03 | locus YDL101C, strain DUN1, active compounds read low 1.01 | locus YDL185W, strain tfp1, active compounds read low 1.02 | locus YDL192W, strain arf1, active compounds read low 1.01 | locus YDR001C, strain nth1, active compounds read low 0.997 | locus YDR069C, strain doa4, active compounds read low 0.991 | locus YDR101C, strain arx1, active compounds read low 1.01 | locus YDR137W, strain rgp1, active compounds read low 1 | locus YDR159W, strain sac3, active compounds read low 1.03 | locus YDR162C, strain NBP2, active compounds read low 1.03 | locus YDR195W, strain ref2 0.972 | locus YDR297W, strain sur2, active compounds read low 1 | locus YDR318W, strain mcm21, active compounds read low 1.02 | locus YDR334W, strain swr1, active compounds read low 0.999 | locus YDR335W, strain msn5, active compounds read low 1 | locus YDR388W, active compounds read low 0.999 | locus YDR392W, strain spt3, active compounds read low 1.01 | locus YDR502C, strain sam2, active compounds read low 1 | locus YEL003W, strain gim4, active compounds read low 1 | locus YEL037C, strain rad23, active compounds read low 0.998 | locus YEL061C, strain CIN8 (second series), active compounds read low 0.986 | locus YEL061C, strain CIN8, active compounds read low 1.01 | locus YER015W, strain faa2, active compounds read low 0.995 | locus YER016W, strain bim1, active compounds read low 0.998 | locus YER110C, active compounds read low 1 | locus YER111C, strain swi4, active compounds read low 0.987 | locus YER155C, strain BEM2 (second series), active compounds read low 0.999 | locus YER155C, strain BEM2, active compounds read low 0.998 | locus YER167W, strain BCK2, active compounds read low 1.01 | locus YFR010W, strain ubp6, active compounds read low 0.992 | locus YGL078C, strain dbp3, active compounds read low 1 | locus YGL086W, strain mad1, active compounds read low 1.01 | locus YGL167C, strain pmr1, active compounds read low 0.995 | locus YGL173C, strain kem1, active compounds read low 0.994 | locus YGL227W, strain vid30, active compounds read low 0.986 | locus YGL240W, strain doc1, active compounds read low 0.987 | locus YGL248W, strain PDE1, active compounds read low 1.01 | locus YGL253W, strain hxk2, active compounds read low 0.992 | locus YGR135W, strain pre9, active compounds read low 0.998 | locus YGR252W, strain gcn5, active compounds read low 0.95 | locus YHR013C, strain ard1, active compounds read low 0.999 | locus YHR027C, strain rpn1, active compounds read low 0.997 | locus YHR030C, strain SLT2, active compounds read low 1.03 | locus YHR079C, strain IRE1 (second series), active compounds read low 0.997 | locus YHR094C, strain hxt1, active compounds read low 1 | locus YHR129C, strain ARP1, active compounds read low 1.01 | locus YHR142W, strain chs7, active compounds read low 0.979 | locus YHR200W, strain rpn10, active compounds read low 1.01 | locus YIL066C, strain RNR3, active compounds read low 1.04 | locus YIL073C, strain SPO22, active compounds read low 1.03 | locus YIL125W, strain kgd1, active compounds read low 1.01 | locus YIR030C, strain dcg1, active compounds read low 0.995 | locus YJL092W, strain hpr5, active compounds read low 0.995 | locus YJL095W, strain BCK1 (second series), active compounds read low 0.994 | locus YJL095W, strain BCK1, active compounds read low 1.03 | locus YJL115W, strain asf1, active compounds read low 1 | locus YJL129C, strain trk1, active compounds read low 1 | locus YJL134W, strain LCB3, active compounds read low 1.02 | locus YJL154C, strain vps35, active compounds read low 0.993 | locus YJL164C, strain tpk1, active compounds read low 1 | locus YJL166W, strain qcr8, active compounds read low 0.985 | locus YJL168C, strain set2, active compounds read low 0.994 | locus YJL187C, strain SWE1 (second series), active compounds read low 1.02 | locus YJL187C, strain SWE1, active compounds read low 0.999 | locus YJR043C, strain POL32, active compounds read low 1.03 | locus YJR075W, strain HOC1, active compounds read low 1.01 | locus YKL009W, strain mrt4, active compounds read low 1.01 | locus YKL068W, active compounds read low 1.01 | locus YKL085W, strain MDH1 (second series), active compounds read low 1.02 | locus YKL085W, strain MDH1, active compounds read low 1.02 | locus YKL190W, strain CNB1, active compounds read low 1.03 | locus YKR001C, strain vps1, active compounds read low 1.01 | locus YKR026C, strain gcn3, active compounds read low 0.995 | locus YKR091W, strain srl3, active compounds read low 0.995 | locus YLL001W, strain dnm1, active compounds read low 0.99 | locus YLL026W, active compounds read low 0.992 | locus YLL041C, strain sdh2, active compounds read low 0.998 | locus YLR027C, strain aat2, active compounds read low 0.991 | locus YLR039C, strain RIC1, active compounds read low 1.07 | locus YLR058C, strain SHM2, active compounds read low 1.02 | locus YLR102C, strain apc9, active compounds read low 1.01 | locus YLR221C, strain rsa3, active compounds read low 0.998 | locus YLR258W, strain gsy2, active compounds read low 0.994 | locus YLR262C, strain YPT6 (second series), active compounds read low 0.981 | locus YLR262C, strain YPT6, active compounds read low 1.07 | locus YLR268W, strain sec22, active compounds read low 0.99 | locus YLR320W, strain mms22, active compounds read low 1 | locus YLR330W, strain CHS5, active compounds read low 1.02 | locus YLR342W, strain FKS1 (second series), active compounds read low 1.03 | locus YLR342W, strain FKS1, active compounds read low 0.995 | locus YLR357W, strain rsc2, active compounds read low 0.984 | locus YLR370C, strain arc18, active compounds read low 1.01 | locus YLR371W, strain rom2, active compounds read low 1.02 | locus YLR384C, strain iki3, active compounds read low 0.988 | locus YLR418C, strain cdc73, active compounds read low 0.995 | locus YML016C, strain PPZ1, active compounds read low 1.01 | locus YML032C, strain rad52, active compounds read low 1 | locus YML120C, strain ndi1, active compounds read low 0.998 | locus YML124C, strain tub3, active compounds read low 0.997 | locus YMR058W, strain fet3, active compounds read low 0.996 | locus YMR078C, strain ctf18, active compounds read low 0.998 | locus YMR125W, strain sto1, active compounds read low 0.995 | locus YMR129W, active compounds read low 0.987 | locus YMR205C, strain PFK2, active compounds read low 0.993 | locus YMR223W, strain ubp8, active compounds read low 1.03 | locus YMR231W, strain pep5, active compounds read low 1 | locus YMR307W, strain GAS1, active compounds read low 1.02 | locus YNL067W, strain RPL9B, active compounds read low 1.02 | locus YNL071W, strain lat1, active compounds read low 1 | locus YNL209W, strain ssb2, active compounds read low 0.996 | locus YNL233W, strain BNI4, active compounds read low 1.02 | locus YNL248C, strain rpa49, active compounds read low 0.982 | locus YNL250W, strain rad50, active compounds read low 1.04 | locus YNL271C, strain bni1, active compounds read low 1 | locus YNL298W, strain CLA4, active compounds read low 1 | locus YNL307C, strain MCK1, active compounds read low 1 | locus YNL322C, strain KRE1 (second series), active compounds read low 0.985 | locus YNR049C, strain mso1, active compounds read low 0.994 | locus YNR052C, strain pop2, active compounds read low 0.995 | locus YOL012C, strain htz1 0.863 | locus YOL147C, strain pex11, active compounds read low 1.01 | locus YOR001W, strain rrp6, active compounds read low 1 | locus YOR061W, strain CKA2, active compounds read low 1.02 | locus YOR069W, strain VPS5, active compounds read low 1 | locus YOR070C, strain gyp1, active compounds read low 0.998 | locus YOR080W, strain dia2, active compounds read low 0.983 | locus YOR083W, strain WHI5, active compounds read low 1 | locus YOR106W, strain vam3, active compounds read low 1.01 | locus YOR136W, strain idh2, active compounds read low 1 | locus YOR144C, strain elg1, active compounds read low 0.999 | locus YOR184W, strain ser1, active compounds read low 1.03 | locus YOR265W, strain rbl2, active compounds read low 0.988 | locus YOR270C, strain vph1, active compounds read low 1.03 | locus YOR290C, strain snf2, active compounds read low 1.03 | locus YOR316C, strain cot1, active compounds read low 0.999 | locus YPL051W, strain arl3, active compounds read low 0.997 | locus YPL078C, strain atp4, active compounds read low 0.988 | locus YPL106C, strain sse1, active compounds read low 0.991 | locus YPL240C, strain hsp82, active compounds read low 0.974 | locus YPL241C, strain CIN2, active compounds read low 1.01 | locus YPR119W, strain clb2, active compounds read low 0.991 | locus YPR141C, strain kar3, active compounds read low 1.01 | locus YPR163C, strain tif3, active compounds read low 1 | locus YPR167C, strain met16, active compounds read low 1 | strain wtn01, active compounds read low 0.998
